Bioassay records as filed in PubChem BioAssay.
Only some compounds are listed: those with a hit (about 6.7% of all), similar ones and a draw of the others.
Pf Dd2 growth: inhibitors of Plasmodium falciparum Dd2 growth; P. falciparum Dd2 growth, SYBR Green, 72 h; active compounds read low; AID 1159554; 94,000 tested, 2.3% active; activity change, % at 10 µM; in the data active = activity change below about -80%; inconclusive = no clear call, values can overlap the other calls
T cruzi growth-1: T. cruzi proliferation inhibition; inhibition, % at 8.34 µM; 77,000 tested, 5.9% active; AID 624255; T. cruzi beta-gal in NIH3T3, GalScreen luminescence, 90 h;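 active = mean inhibition above about 93%, with at least 55% of replicates each passing it, limit read from the data, passing the limit was not always enough; inconclusive = only one of those two conditions holds; inactive = neither condition holds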
C diff growth: inhibitors of Clostridium difficile growth; growth activity, negative = inhibition, % at 16 µg/mL (by protocol); 86,000 tested, 0.25% active; Clostridium difficile clinical isolate growth, OD600, 24 h; active compounds read low;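 active = mean growth activity at or below -80% and every replicate also at or below -80%; inconclusive = mean at or below -80% but some replicate above -80%; inactive = mean growth activity above -80%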;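 note: 0% = DMSO wells and -100% = levofloxacin 16 µg/mL wells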
T cruzi growth-2: blocks T. cruzi growth in NIH3T3 host cells; T. cruzi beta-gal in NIH3T3, GalScreen luminescence, 90 h; shares compounds with T cruzi growth-1; inhibition, % at 8.35 µM; AID 651739; 5,600 tested, 72% active;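 active = mean replicate inhibition above about 95% and at least 55% of replicates individually reaching it, limit read from the data; inconclusive = only one of the two criteria is met; inactive = neither criterion is met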
T cruzi growth-3: blocks T. cruzi growth in NIH3T3 host cells; shares compounds with T cruzi growth-1; T. cruzi beta-gal in NIH3T3, GalScreen luminescence, 90 h; inhibition, % at 2.09 µM; 5,600 tested, 21% active; AID 651740;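 active = mean inhibition above about 95%, with at least 55% of replicates also reaching it, limit read from the data; inconclusive = meets just one of the two conditions; inactive = meets neither condition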;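 note: plate controls were neutral control median for no effect and positive control median for full effect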
3T3 cytotox: kills mouse NIH/3T3 fibroblasts. AID 651742. cytotoxicity (signal decrease), % at 8.35 µM. shares compounds with T cruzi growth-1. NIH/3T3 viability, CellTiter-Glo ATP luminescence, 90 h. 5,600 tested, 14% active;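 active = mean signal decrease across replicates above about 35% based on untreated-well scatter, with enough replicates individually passing, limit read from the data; inconclusive = no rule stated though some were filed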;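 note: 0% = median of neutral control wells and 100% = median of positive control wells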
3T3 cytotox 2: cytotoxicity in mouse NIH/3T3 fibroblasts | shares compounds with T cruzi growth-1 | NIH/3T3 viability, CellTiter-Glo ATP luminescence, 90 h | inhibition, % at 24.9 µM | 5,600 tested, 56% active;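 active = mean loss of cell viability signal at or above a set limit, and enough replicates individually reaching it; inconclusive = meets only the mean limit or only the replicate share; inactive = meets neither condition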;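 note: 0% = median of neutral control wells and 100% = median of positive control wells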
Active calls of the source: *; ? = inconclusive; · = not tested or not shown.

SMILES	Pf Dd2 growth	T cruzi growth-1	C diff growth	T cruzi growth-2	T cruzi growth-3	3T3 cytotox	3T3 cytotox 2
Cc1noc(C)c1S(=O)(=O)Nc1ccc2c(c1)C(=O)N([C@H](C)CO)C[C@@H](C)[C@@H](CN(C)Cc1ccc3c(c1)OCO3)OCCCC[C@H](C)O2	-73	104*	3	110*	65	10	34*
C[C@H]1CN([C@@H](C)CO)C(=O)c2cccc(NC(=O)Nc3ccc4c(c3)OCO4)c2O[C@@H]1CN(C)C(=O)Nc1ccc2c(c1)OCO2	19	9	-7	·	·	·	·
O=C(C[C@@H]1CC[C@H]2[C@@H](COC[C@@H](O)CN2CCC(F)(F)F)O1)NCC1CCCCC1	-18	65	2	·	·	·	·
Cn1cnc(S(=O)(=O)N2CCCCN3[C@H](C2)[C@H](c2ccc(-c4ccc(F)cc4)cc2)[C@@H]3CO)c1	24	48	-2	·	·	·	·
C[C@@H]1CN([C@@H](C)CO)C(=O)Cc2cc(N(C)C)ccc2O[C@H]1CN(C)Cc1ccc(Cl)c(Cl)c1	3	107*	12	110*	64	11	107*
OC[C@H]1[C@@H](c2ccc(C#Cc3ccccc3F)cc2)[C@@H]2CN(Cc3cncnc3)CCCCN12	-56	96*	-1	104*	52	47*	104*
C/C=C/c1ccc2c(c1)O[C@H](CN(C)C(=O)Nc1cccc(F)c1)[C@H](C)CN([C@H](C)CO)S2(=O)=O	-18	105*	6	99*	78	21	39*
C[C@H](CO)N1C[C@H](C)[C@H](CN(C)Cc2ccc3c(c2)OCO3)Oc2ccc(NC(=O)Nc3ccc(C(F)(F)F)cc3)cc2CC1=O	-8	97*	25	109*	104*	19	84*
C[C@@H]1CN([C@H](C)CO)C(=O)c2cccc(NC(=O)c3nc4ccccc4s3)c2O[C@@H]1CN(C)Cc1ccccc1	-46	?	1	100*	50	1	26
COc1cccc(C#Cc2cnc3c(c2)C(=O)N([C@@H](C)CO)C[C@@H](C)[C@@H](CN(C)C(=O)C2CCCCC2)O3)c1	0	57	3	·	·	·	·
CCS(=O)(=O)N[C@H]1C=C[C@H](CC(=O)NCc2ccc(F)cc2)O[C@H]1CO	-4	5	·	·	·	·	·
CN(C)CC(=O)Nc1ccc2c(c1)[C@H]1C[C@H](CC(=O)NCC3CC3)O[C@@H](CO)[C@H]1O2	19	-16	2	·	·	·	·
COc1ccc(S(=O)(=O)N2CCCCN3[C@H](C2)[C@@H](c2ccc(C#CC4CC4)cc2)[C@@H]3CO)cc1	15	107*	30	100*	108*	38*	77*
C[C@@H]1CN([C@@H](C)CO)C(=O)Cc2cc(NC(=O)C3CCCCC3)ccc2O[C@H]1CN(C)C(=O)Nc1ccc(C(F)(F)F)cc1	-38	49	-3	·	·	·	·
C[C@H](CO)N1C[C@H](C)[C@@H](CN(C)S(C)(=O)=O)Oc2ccc(NS(=O)(=O)c3cccs3)cc2CC1=O	20	14	-1	·	·	·	·
CC(=O)N1[C@@H]2Cn3c(ccc(C4=CCCC4)c3=O)[C@H]1[C@@H](C(=O)NCc1ccccc1)[C@@H]2CO	6	-4	-4	·	·	·	·
O=C(C[C@@H]1C=C[C@@H](NC(=O)C2CC2)[C@H](CO)O1)NCC1CC1	-4	·	3	·	·	·	·
CCCNC(=O)N(C)C[C@@H]1Oc2ncc(-c3ccccc3F)cc2C(=O)N([C@@H](C)CO)C[C@@H]1C	3	·	-5	·	·	·	·
C[C@H](CO)N1C[C@H](C)[C@@H](CN(C)Cc2ccc(Cl)c(Cl)c2)OCCCC[C@H](C)Oc2ccc(NC(=O)Cc3ccccc3)cc2C1=O	-74	65	8	·	·	·	·
CCCC(=O)N1CC2(C1)CN(Cc1cccnc1)[C@H](CO)c1[nH]c3cc(OC)ccc3c12	-21	·	6	·	·	·	·
COc1cccc(-c2ccc3c(c2)O[C@H](CN(C)C(=O)c2ccccc2F)[C@H](C)CN([C@H](C)CO)S3(=O)=O)c1	-50	108*	-4	105*	77	45*	74*
CCS(=O)(=O)Nc1ccc2c(c1)C(=O)N(C)[C@@H]1CC[C@@H](CC(=O)NCCOC)O[C@H]1CO2	·	4	28	·	·	·	·
CCCN1[C@@H]2Cn3c(ccc(-c4ccccc4F)c3=O)[C@H]1[C@@H](C(=O)NCC)[C@@H]2CO	3	-20	0	·	·	·	·
C[C@H]1CCCCO[C@H](CN(C)C(=O)Nc2ccc3c(c2)OCO3)[C@@H](C)CN([C@@H](C)CO)C(=O)c2cc(NS(=O)(=O)c3ccc(Cl)cc3)ccc2O1	-76	49	-7	·	·	·	·
CC(C)C(=O)Nc1ccc2c(c1)C(=O)N(C)[C@H]1CC[C@H](CC(=O)NCc3ccccc3)O[C@@H]1CO2	-40	103*	5	98*	5	-9	-26
SMILES	Pf Dd2 growth	T cruzi growth-1	C diff growth	T cruzi growth-2	T cruzi growth-3	3T3 cytotox	3T3 cytotox 2
O=C(C[C@H]1C[C@H]2c3cc(NS(=O)(=O)c4ccc(F)cc4)ccc3O[C@H]2[C@@H](CO)O1)NCc1cc(F)ccc1F	-24	-25	2	·	·	·	·
C[C@H]1CCCCO[C@@H](CN(C)C(=O)C2CCCCC2)[C@@H](C)CN([C@@H](C)CO)C(=O)c2cc(NC(=O)Nc3ccc(C(F)(F)F)cc3)ccc2O1	-89*	120*	1	96*	115*	-13	7
CNC[C@@H]1[C@H](c2ccccc2)[C@H](CO)N1C(=O)Nc1cccc(OC)c1	7	44	-4	·	·	·	·
COc1ccc(S(=O)(=O)Nc2ccc3c(c2)CC(=O)N([C@@H](C)CO)C[C@H](C)[C@@H](CN(C)Cc2ccccc2)O3)cc1	-10	79	-2	·	·	·	·
C[C@@H]1CN([C@@H](C)CO)C(=O)c2cccc(NC(=O)Nc3ccc(C(F)(F)F)cc3)c2O[C@H]1CN(C)Cc1ccccc1	10	43	3	·	·	·	·
C[C@H](NC(=O)[C@H]1[C@H](CO)[C@H]2Cn3c(ccc(-c4cccnc4)c3=O)[C@@H]1N2C)c1ccccc1	9	69	1	·	·	·	·
COc1ccc(CN(C)C[C@H]2OCCCC[C@H](C)Oc3ccc(NC(=O)c4ccccc4)cc3C(=O)N([C@H](C)CO)C[C@@H]2C)cc1	27	56	-4	·	·	·	·
CN(C)C(=O)c1cccc(-c2ccc3c(c2)[C@H]2[C@H](CCN2C(=O)C2CCOCC2)[C@H](CO)N3)c1	8	92	5	·	·	·	·
C[C@@H]1CN([C@H](C)CO)C(=O)Cc2cc(NC(=O)Nc3ccc4c(c3)OCO4)ccc2O[C@H]1CN(C)CC1CC1	23	8	0	·	·	·	·
C/C=C/c1ccc2c(c1)O[C@@H](CN(C)C(=O)Nc1cccc(F)c1)[C@@H](C)CN([C@@H](C)CO)S2(=O)=O	-31	-53	4	·	·	·	·
